# Reference: PubChem BioAssay AID1039 (National Center for Advancing Translational Sciences (NCATS), 2008)
# Active and inactive are the calls of the source. Entries that show only a call come without a potency. Calls follow the shape of the full dose curve.
# Test: Normal 2 Cell Viability Secondary Assay for qHTS Assay for Epigenetic Modulators
# Conditions: Normal 2 bronchial epithelial viability, MTS, 4 days
# Text: NIH Molecular Libraries Screening Centers Network [MLSCN] NIH Chemical Genomics Center [NCGC] MLSCN Grant: 1 X01 MH079860-01 Assay Provider: Elisabeth D. Martinez, University of Texas SW Medical Center NCGC Assay Overview: This secondary assay characterizes selected actives identified in the qHTS of the Locus Derepression (LDR) assay (PubChem AID 597). The LDR assay detects the derepression of a GFP reporter that is stably integrated in a region of the genome of murine c127i mammary cells that is presumably silenced. Compounds that cause derepression of the locus to express GFP are identified by enumerating GFP positive cells using a laser-scanning microplate cytometer. Selected LDR actives were assayed for killing of Normal 2, a patient-derived normal bronchial epithelial line matched to NSCLC 2, a nonsmall cell lung carcinoma line from the same patient. The Normal 2 line assays the cytoxicity of test compounds on normal lung cells. Normal 2 cell viability was measured using Cell Titer 96 AQueous One (Promega), an assay which detects the ability of metabolically active cells to reduce a tetrazolium salt substrate (MTS), into a soluble formazan product that can be measured by colorimetry.
# NCGC Assay Protocol Summary Normal 2 cells were plated in 96-well flat bottom tissue culture dishes (Corning) and grown overnight at 37 C and 5% CO2, then treated with compounds, incubated 4 days, and assayed for viability using the Cell Titer 96 AQueous One kit (Promega) according to the manufacturer's protocol. Absorbance at 490 nm and 650 nm (reference) was measured by a Spectra Max (Molecular Devices). Data were normalized to the untreated control (100% viability). Each cell line was tested in one or two independent assays, each containing 4 or 8 replicates. For further details, see R.L. Johnson, W. Huang, A. Jadhav, C.P. Austin, J. Inglese, E.D. Martinez, A Quantitative High-Throughput Screen Identifies Potential Epigenetic Modulators of Gene Expression, Analytical Biochemistry (2007), doi: 10.1016/j.ab.2007.12.028
SMILES,outcome,Potency
CC(/C=C/C(=O)NO)=C\[C@@H](C)C(=O)c1ccc(N(C)C)cc1,inactive,–
CC(C)C(=O)NC(c1ccc(N(C)C)cc1)c1ccc2cccnc2c1O (stereo not drawn),–,5 µM (active)
CN1C(=S)SC(c2ccccc2)N(C)C1c1ccccc1 (stereo not drawn),inactive,–
O=C(CSc1cccc2cccnc12)N1CCCC1,inactive,–
O=Nc1ccc(O)c2ncccc12,–,9 µM (active)
CC(C)C(=O)NC(c1ccco1)c1cc([N+](=O)[O-])c2cccnc2c1O (stereo not drawn),–,2 µM (active)
O=C(CSc1cccc2cccnc12)NCc1ccccc1,inactive,–
CC(C)C(=O)NC(c1ccco1)c1ccc2cccnc2c1O (stereo not drawn),–,10 µM (active)
